# In PubChem BioAssay AID463190 (Sanford-Burnham Center for Chemical Genomics, 2010):
# The campaign covered roughly 330,000 compounds. About 7,300 (2.2%) were called active.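 Rule for the calls: active = inhibition of at least 40%; inactive = the rest.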 For the sample, actives were picked, then their nearest neighbours and some compounds at random.
# Assay: growth inhibitors of tim10-1 mutant yeast, primary screen, luminescence, uHTS (AID 463190);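 note: mutant grown at 25 °C; 0% = DMSO wells with yeast and 100% = wells holding no yeast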
# Conditions: S. cerevisiae tim10-1 ts strain growth, BacTiter-Glo, 24 h; at 20 µM; hits give high values
row,Compound,inhibition
1,CCN(CC)S(=O)(=O)c1ccc(N2CCCC2)c(NC(=O)c2ccc([N+](=O)[O-])o2)c1,31.3% (inactive)
2,Cc1ccc(Oc2cnn(-c3ccccc3)c(=O)c2Br)cc1,42.1% (active)
3,CN1C/C(=C/c2cccs2)C(=O)/C(=C\c2cccs2)C1,19.2% (inactive)
4,Cc1ccc(S(=O)(=O)NC2CCCCCC2)cc1,21.3% (inactive)
5,Cc1ccc(OS(=O)(=O)c2ccc(-c3csc(C)n3)s2)c(C)c1,10.6% (inactive)
6,CCOC(=O)N1CCC(N2Cc3cccc(C(=O)Nc4c(C)cccc4CC)c3C2=O)CC1,51% (active)
7,O=C(CCCN1C(=O)/C(=C/c2cccs2)SC1=S)Nc1ccc(O)cc1,31.7% (inactive)
8,CCCc1nnc(NC(=O)CCC(=O)NC2CC2)s1,10.7% (inactive)
9,COc1ccc(CCNC(=O)C(=O)Nc2ccc3nc4n(c(=O)c3c2)CCCCC4)cc1OC,9.06% (inactive)
10,CC(C)CN(C(=O)COC(=O)c1ccc(Cl)c(N)c1)c1c(N)n(Cc2ccccc2)c(=O)[nH]c1=O,2.64% (inactive)
11,Cc1ccccc1C(=O)NNC(=O)CN1C(=O)c2ccccc2C1=O,23.4% (inactive)
12,CCOc1ccc2ccccc2c1/C=N/NC(=O)c1c(C)cc(C)[nH]c1=O,2.15% (inactive)
13,COc1cc(Cl)c(C)cc1NC(=O)CSc1nnc(-c2ccco2)n1CC(C)C,42.7% (active)
14,CCOC(=O)CN1CC23C=CC(O2)C(C(=O)Nc2ccc(F)cc2)C3C1=O (stereo not given),3.99% (inactive)
15,Cc1oc2cc([N+](=O)[O-])c(O)c([N+](=O)[O-])c2c1C(=O)c1ccc(Br)cc1,25% (inactive)
16,C=Cn1c(C(=O)O)ccc1-c1ccc(OC)cc1,4.85% (inactive)
17,Cc1ccc(SC(C)C(=O)NCc2ccc(F)cc2)cc1 (stereo not given),9.06% (inactive)
18,Cc1cccc(Nc2ccccc2C(=O)NCc2ccco2)c1C,29.9% (inactive)
19,O=C(c1cc2cc(F)ccc2[nH]1)N1CCN(c2ccc(F)cc2)CC1,-10.5% (inactive)
20,Cn1c2ccccc2c2c(C(=O)N3CCN(c4ccc(F)cc4)CC3)cn(C3CCCC3)c(=O)c21,36.7% (inactive)
21,Clc1ccccc1CSc1nnc(-c2ccco2)c(-c2ccco2)n1,41.7% (active)
22,CC(C)(C)c1cc(CN2CCN(CCC#N)CC2)cc(C(C)(C)C)c1O,-1.87% (inactive)
23,N#Cc1ccccc1Sc1ccccc1C(=O)OCC(=O)NC1CCCCC1,1.29% (inactive)
24,Cc1ccccc1Nc1nnc(SCC(=O)c2cc3ccccc3o2)s1,43.5% (active)

row,Compound,inhibition
1,COc1ccc(N2C(=O)CC(SC(C)C)C2=O)cc1 (stereo not given),-8.61% (inactive)
2,COc1ccc(-c2cc(C3CCN(c4ncccc4[N+](=O)[O-])CC3)[nH]n2)cc1,49.2% (active)
3,Fc1cccc(CSc2nnc3ccc(-c4ccncc4)nn23)c1,16.3% (inactive)
4,COc1ccc(/C(=N\O)c2nccc3cc(OC)c(OC)cc23)cc1OC,17.4% (inactive)
5,CCOc1cc(/C=N/NC(=O)c2cc(-c3ccccc3)nc3ccccc23)ccc1O,11.6% (inactive)
6,COC(C(=O)NCc1ccccc1C)c1ccccc1 (stereo not given),-2.01% (inactive)
7,CC(C)(C)c1ccc(C(=O)NNC(=O)Cc2ccccc2)cc1,-12.1% (inactive)
8,O=C(NN1CCOCC1)c1cccc(F)c1,-9.56% (inactive)
9,CCOC(=O)/C=C/c1ccc(C(F)(F)F)cc1S(=O)(=O)NC(C)(C)C,44.1% (active)
10,O=c1[nH]cnc2c1c(-c1ccccc1)cn2-c1ccc(F)cc1,34.1% (inactive)
11,CCn1c(=O)c([N+](=O)[O-])c(NCc2ccc3c(c2)OCO3)c2ccccc21,2.3% (inactive)
12,CC(C)(C)c1cc(C(=O)N/N=C/c2ccc([N+](=O)[O-])s2)n[nH]1,32% (inactive)
13,O=C1c2cccc3c([N+](=O)[O-])ccc(c23)C(=O)N1CC1CCCO1 (stereo not given),71.2% (active)
14,CN(C)CCN(C(=O)CN1C(=O)c2ccccc2C1=O)c1nc2cc3c(cc2s1)OCCO3,-13.3% (inactive)
15,Cc1cc(C)nc(SCC(=O)N(C)C)n1,9.12% (inactive)
16,CC(C)NC(=O)C(=O)NCCN1CCN(S(=O)(=O)c2ccc(Cl)cc2)CC1,2.58% (inactive)
17,Cc1c(C(=O)O)nnn1-c1nonc1N,3.56% (inactive)
18,CCN(CC)Cc1csc2ccc(Br)cc12,7.29% (inactive)
19,CCOC(=O)c1nnn(-c2nonc2-n2cccc2)c1CN1CCOCC1,23.2% (inactive)
20,CCc1cc(C(=O)c2ccc(OC)cc2)c(NC(=O)CN2CCN(C)CC2)s1,17.7% (inactive)
21,O=C(/C=C/c1ccccc1)c1ccccc1O,48.7% (active)
22,COc1cccc(NC(=S)N(CCc2c(C)[nH]c3ccccc23)Cc2ccco2)c1,32.4% (inactive)
23,CCCNC(=O)CCn1cc(-c2ccc(OC)cc2)nc1CCN,-4.9% (inactive)
24,O=C(CN1CCN(c2ncc(C(F)(F)F)cc2Cl)CC1)Nc1ccc2c(c1)OCO2,28.8% (inactive)

row,Compound,inhibition
1,NC(=O)C1=C[C@@H](c2ccc3c(c2)OCO3)C[C@@H](OCCCCO)O1,-9.86% (inactive)
2,COCCCNS(=O)(=O)c1cccc(S(=O)(=O)c2cccc(S(=O)(=O)NCCCOC)c2)c1,2.99% (inactive)
3,COc1ccc(C(=O)Nc2sc(C)c(C)c2CN2CCOCC2)cc1,34.2% (inactive)
4,COc1ccc(/C=N/N=C2/C(=O)Nc3ccccc32)cc1O,9.34% (inactive)
5,C=CCn1c(SCC(=O)NC)nnc1C12CC3CC(CC(C3)C1)C2,11.2% (inactive)
6,CN(C)CCNc1ccc(-c2n[nH]c(=O)c3ccccc23)cc1[N+](=O)[O-],1.37% (inactive)
7,CC(=O)N/C(=C\c1ccccc1)C(=O)OC(C)C(=O)N(C)c1ccccc1 (stereo not given),4.65% (inactive)
8,CCOC(=O)C/C(C)=N\Nc1ccc([N+](=O)[O-])cc1[N+](=O)[O-],44.5% (active)
9,Cc1ccc(-c2csc(NC3OC(=O)c4ccccc43)n2)cc1 (stereo not given),5.08% (inactive)
10,Cc1ccc(S(=O)(=O)/N=C(/Nc2ccccn2)c2ccc(Cl)cc2)cc1,19.5% (inactive)
11,COc1cc([N+](=O)[O-])ccc1NC(=O)CN1CCCC1,6.08% (inactive)
12,Cc1cccc(NC(=S)N2CCC(c3nc4ccccc4s3)CC2)c1,47% (active)
13,O=C1CC(c2ccccc2)=NN1c1ccc([N+](=O)[O-])cc1,44.5% (active)
14,COc1cc(C(=O)Nc2nccs2)cc(OC)c1OC,43.9% (active)
15,CCOc1ccc(C2/C(=C(/O)c3ccc4c(c3)CC(C)O4)C(=O)C(=O)N2CCCn2ccnc2)cc1 (stereo not given),-3.88% (inactive)
16,COc1ccc(N2CCN(C(CNS(=O)(=O)c3ccc(C)cc3)c3ccccc3)CC2)cc1 (stereo not given),4.98% (inactive)
17,COCCNc1nc(-n2nc(C)cc2C)nc2sc3c(c12)CCCC3,30.3% (inactive)
18,CC(=NCc1ccc2c(c1)OCO2)C1=C(O)c2ccccc2C1=O,61.2% (active)
19,O=[N+]([O-])c1ccc(N/N=C/c2ccccc2)cc1,40.7% (active)
20,O=S(=O)(Nc1ccc(Oc2ncccn2)c(Cl)c1)c1ccc(F)cc1,15.3% (inactive)
21,CC1CCCCN1CC(=O)NCc1ccc2c(c1)OCO2 (stereo not given),4.67% (inactive)
22,CC(C)CC(=O)N/C(N)=N/c1nc2ccccc2s1,19.6% (inactive)
23,Cc1ccc(CC(=O)Nc2cccc(C#N)c2)cc1,22.1% (inactive)
24,Cn1c(C(=O)OC(C(=O)NC2CCCCC2)c2ccccn2)cc2sccc21 (stereo not given),40.4% (active)

row,Compound,inhibition
1,O=C(OCC(=O)N1CCc2ccccc21)C1CCCN1S(=O)(=O)c1ccc(Cl)cc1 (stereo not given),-10.6% (inactive)
2,CCOC(=O)C(Cc1ccccc1)NC(=O)CCC(=O)c1ccc(OC)cc1 (stereo not given),23.1% (inactive)
3,O=C(NCc1ccccc1)C(c1cccnc1)N(C(=O)c1csnn1)c1ccc(F)cc1 (stereo not given),-25% (inactive)
4,COc1cccc(C(=O)Oc2cc(C)[nH]c(=O)c2[N+](=O)[O-])c1,-4.85% (inactive)
5,CCCCCC1CCC(c2nnc(SCC(C)=O)o2)CC1 (stereo not given),42.3% (active)
6,Cc1ccc(N/C(N)=N/c2nc(C(F)(F)F)cc(C(F)(F)F)n2)cc1,14.4% (inactive)
7,Cc1ccccc1OCC(=O)Nc1ccc2c(c1)ncn2C,5.78% (inactive)
8,NC(=O)CCC(NS(=O)(=O)c1ccc(Cl)cc1)C(=O)NCc1ccccc1Cl (stereo not given),-4.94% (inactive)
9,COc1ccccc1C1CCN(c2ccc([N+](=O)[O-])cn2)CC1,14.4% (inactive)
10,Cc1cc(C)cc(NC(=O)CCN2C(=O)c3ccccc3C2=O)c1,15.2% (inactive)
11,CCc1cc(C(N)=O)c(NC(=O)c2ccc(OC)cc2)s1,45.5% (active)
12,O=C(/C=C/c1ccccc1)N/C(=C/c1ccccc1)C(=O)Nc1ccccc1O,32.3% (inactive)
13,Cc1nc2nc(C)c(CCC(=O)N3CCN(c4ccccc4)CC3)c(C)n2n1,1.14% (inactive)
14,O=C(COC(=O)c1ccc(F)cc1)NCCCc1ccccc1,24.1% (inactive)
15,O=C(/C(=C/c1cccc(Cl)c1)c1nc2ccccc2[nH]1)c1ccccc1,43.5% (active)
16,N#C/C(=C\c1ccc(N2CCOCC2)o1)C(=O)N1CCOCC1,9.56% (inactive)
17,Cc1ccc(Cl)c(NC(=O)CN2CCN(C=O)CC2)c1,-10.1% (inactive)
18,COc1ccc(Cl)cc1NC(=O)Cn1nc(-c2ccc(C)cc2)n(C)c1=S,2.15% (inactive)
19,COC(=O)N/N=C/c1ccc(/C=N/NC(=O)OC)cc1,7.21% (inactive)
20,O=C(Nc1ccc2sc3ccccc3c(=O)c2c1)c1ccccc1Cl,4.71% (inactive)
21,O=C(CCNC(=O)c1ccccc1)Nc1nc2ccccc2s1,-11% (inactive)
22,O=C1C(Cc2ccc(O)cc2)NC(=S)N1Cc1ccccc1 (stereo not given),-2.4% (inactive)
23,C[C@@H](NC(=O)[C@@H]1Cc2ccccc2CN1)C(=O)NC1CCCC1,5.23% (inactive)
